Experimental data as given in the supplement of paper PMC12669032.
A number with no mark means an inactive call.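 The calls were made as follows: active = AUC reduced over 20% with Padj below 0.05 in at least 2 of 3 replicates; inactive = otherwise.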

How the values were obtained:
Experiment in all cases: growth AUC relative to DMSO control (median of replicates) (fraction); higher = more growth (less inhibition), active = hit call of the paper
Settings in all cases: 20 µM; 24 h
Coprococcus comes = tested on: Coprococcus comes
Method in brief: (§1)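 Starting at OD600 0.05, gut bacterial monocultures in mGAM were grown anaerobically at 37 °C with 20 µM compound (1% DMSO) under pierced gas-permeable seals. OD600 was read every hour for 24 h, and the lowest OD of each curve was set to 0. Area under the growth curve was normalised to the plate median of solvent-only wells, or to row and column medians on the industrial chemical plate, and the median of three biological replicates grown on separate days is given.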

Escherichia coli ED1a = tested on: Escherichia coli ED1a
Method in brief: as §1

Escherichia coli IAI1 = tested on: Escherichia coli IAI1
Method in brief: as §1

Eubacterium rectale = tested on: Eubacterium rectale
Method in brief: as §1

[1] = tested on: Fusobacterium nucleatum subsp. animalis
Method in brief: as §1

Lactobacillus gasseri = tested on: Lactobacillus gasseri
Method in brief: as §1

Lactobacillus paracasei = tested on: Lactobacillus paracasei
Method in brief: as §1

Odoribacter splanchnicus = tested on: Odoribacter splanchnicus
Method in brief: as §1

[2] = tested on: Parabacteroides distasonis
Method in brief: as §1

Parabacteroides merdae = tested on: Parabacteroides merdae
Method in brief: as §1

Roseburia intestinalis = tested on: Roseburia intestinalis
Method in brief: as §1

Streptococcus salivarius = tested on: Streptococcus salivarius
Method in brief: as §1

| Structure (SMILES) | growth AUC (Coprococcus comes) | growth AUC (Escherichia coli ED1a) | growth AUC (Escherichia coli IAI1) | growth AUC (Eubacterium rectale) | growth AUC [1] | growth AUC (Lactobacillus gasseri) | growth AUC (Lactobacillus paracasei) | growth AUC (Odoribacter splanchnicus) | growth AUC [2] | growth AUC (Parabacteroides merdae) | growth AUC (Roseburia intestinalis) | growth AUC (Streptococcus salivarius) |
| --- | --- | --- | --- | --- | --- | --- | --- | --- | --- | --- | --- | --- |
| O=c1oc2ccccc2c(O)c1C1CC(c2ccc(OCc3ccc(C(F)(F)F)cc3)cc2)Cc2ccccc21 (mixture of isomers) | 0.858 | 1.03 | 1.04 | 0.431 (active) | 1.02 | 0.484 (active) | 0.631 (active) | 0.989 | 0.031 (active) | 0.251 (active) | 0.411 (active) | 0.212 (active) |
| CNC(=O)ON=C(C)C(C)SC (stereo not given) | 0.972 | 1.03 | 1.02 | 1.12 | 1.07 | 0.89 | 0.803 | 0.91 | 0.943 | 0.915 | 0.949 | 0.924 |
| CCOC1Oc2ccc(OS(C)(=O)=O)cc2C1(C)C (stereo not given) | 0.943 | 0.949 | 0.964 | 1.16 | 0.903 | 0.891 | 0.98 | 1.15 | 0.879 | 0.927 | 0.924 | 0.964 |
| CCOP(=S)(OCC)SCS(=O)CC (stereo not given) | 1.03 | 0.996 | 1.01 | 0.995 | 1.04 | 0.95 | 0.95 | 1.06 | 1.09 | 0.998 | 0.995 | 0.976 |
| C[n+]1ccc(-c2cc[n+](C)cc2)cc1.O.[Cl-].[Cl-] | 0.98 | 1.03 | 0.991 | 0.963 | 0.937 | 1.05 | 1.01 | 0.873 | 0.997 | 0.954 | 1 | 0.982 |
| CNC(=O)Oc1cccc2c1OC(C)(C)O2 | 1.02 | 1 | 0.993 | 0.967 | 1.01 | 1.11 | 0.984 | 1.02 | 1.02 | 1.02 | 1.01 | 1 |
| CCOP(=S)(OCC)SCn1nnc2ccccc2c1=O | 1.01 | 1.01 | 1.03 | 1.02 | 1.09 | 1.01 | 1.05 | 0.926 | 0.707 (active) | 0.946 | 1.11 | 0.993 |
| Clc1ccc(Cl)c(Cl)c1Cl | 0.989 | 0.973 | 0.981 | 0.968 | 1.03 | 0.945 | 1.11 | 0.973 | 0.981 | 0.999 | 0.999 | 1.04 |
| CNC(=O)/C=C(\C)OP(=O)(OC)OC | 1.05 | 1.05 | 1.02 | 0.999 | 1.02 | 1.03 | 1.06 | 0.989 | 1.03 | 1.01 | 1.07 | 1.04 |
| CC(C)N(C)S(=O)(=O)NC(=O)c1cc(-n2c(=O)cc(C(F)(F)F)n(C)c2=O)c(F)cc1Cl | 1.03 | 1.02 | 1 | 1.01 | 0.98 | 1.02 | 1.04 | 0.99 | 1.08 | 1 | 1.03 | 0.998 |
| COP(=S)(OC)Oc1cc(Cl)c(I)cc1Cl | 1.01 | 1.02 | 0.985 | 1.01 | 1.08 | 0.872 | 1 | 0.962 | 0.707 (active) | 0.964 | 0.974 | 0.936 |
| O=C(NC(=O)c1c(F)cccc1F)Nc1cc(Cl)c(OC(F)(F)C(F)C(F)(F)F)cc1Cl (stereo not given) | 0.919 | 0.996 | 1 | 1.01 | 1.01 | 0.989 | 0.976 | 0.993 | 0.964 | 0.988 | 1.02 | 0.958 |
| N#Cc1cc(I)c(O)c(I)c1 | 1.02 | 0.891 | 0.764 (active) | 0.954 | 0.828 | 0.95 | 0.982 | 0.853 | 0.814 | 0.802 | 0.993 | 0.898 |
| N#Cc1c(Cl)cccc1Cl | 0.994 | 0.999 | 1.03 | 0.936 | 1.04 | 1.17 | 0.884 | 1.01 | 1.04 | 1.01 | 1.07 | 0.951 |
| C#CC(C)(C)NC(=O)c1cc(Cl)cc(Cl)c1 | 1 | 0.984 | 0.963 | 1.04 | 0.95 | 0.91 | 1.03 | 1.06 | 1.01 | 1.01 | 0.936 | 0.914 |
| CNC(=O)/C(=N\OC)c1ccccc1Oc1ccccc1 | 1.01 | 1.01 | 1 | 0.963 | 0.974 | 1.05 | 0.986 | 0.961 | 1.02 | 0.99 | 0.995 | 0.999 |
| COc1nc(C)nc(NC(=O)NS(=O)(=O)c2ccccc2CCC(F)(F)F)n1 | 0.967 | 0.997 | 0.976 | 0.954 | 0.992 | 1.06 | 1 | 0.962 | 1.01 | 1 | 0.98 | 0.989 |
| COc1cc(OC)n2nc(S(=O)(=O)Nc3c(Cl)ccc(C)c3Cl)nc2n1 | 1.02 | 0.993 | 1.02 | 0.994 | 0.9 | 1.09 | 0.978 | 1.02 | 1.06 | 0.986 | 0.999 | 0.954 |
| Oc1c(Cl)c(Cl)cc(Cl)c1Cl | 0.971 | 0.917 | 0.746 (active) | 0.947 | 0.923 | 0.936 | 1.02 | 0.666 (active) | 0.637 (active) | 0.786 | 0.978 | 0.869 |
| CC(C)OC(=O)Nc1cccc(Cl)c1 | 1.02 | 1.01 | 0.965 | 1.07 | 1.06 | 0.85 | 0.985 | 1.13 | 0.965 | 1.06 | 0.906 | 0.981 |
| CCC(C)(CC)c1cc(NC(=O)c2c(OC)cccc2OC)on1 | 1.03 | 1.01 | 0.988 | 0.986 | 0.986 | 0.932 | 1.02 | 1.04 | 1 | 0.939 | 0.963 | 0.979 |
| COP(=S)(OC)Oc1ccc(SC)c(C)c1 | 1.02 | 0.997 | 0.987 | 0.878 | 1.08 | 1.01 | 1.02 | 1 | 0.915 | 0.953 | 1.03 | 0.965 |
| CS(=O)(=O)c1ccc(C(=O)C2C(=O)CCCC2=O)c(Cl)c1COCC(F)(F)F | 1.01 | 1.01 | 0.994 | 1.04 | 1.05 | 0.917 | 0.989 | 1.14 | 0.944 | 1.01 | 0.964 | 0.974 |
| O=C(Nc1ccccc1)c1ccccc1I | 1.05 | 1.04 | 1 | 0.97 | 1.04 | 1.09 | 0.96 | 0.989 | 0.991 | 1.01 | 1 | 1.03 |
| NCCO.O=C(O)c1nc(Cl)ccc1Cl | 1.05 | 1.01 | 1.01 | 0.912 | 1.04 | 0.979 | 1.02 | 1.02 | 1.02 | 1.01 | 1.03 | 1.05 |
